# According to the supplement of paper PMC9135407:
# Where “and” joins values, the source holds several entries; their conditions need not be identical. Equal values may be shown once. Where a name gives a salt, the structure may show the parent alone. Hit rate of the full screen: of about 5,800 compounds, about 620 (11%) showed activity. What follows is part of a selection rich in actives, with near analogues and random picks from the rest. A number with no mark means an inactive call.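 The calls were made as follows: active = score above a cut-off or among the top three wells of a plate; in these data no inactive exceeds 0.85.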
# Tested on: primary human hepatic stellate cells (donor 1)
# Assay: scaled lipid accumulation score (0 = DMSO-like, 1 = nortriptyline-like); higher = stronger HSC inactivation (lipid re-accumulation), active = hit call of the paper
# Settings: 48 h
# [1] = library stock concentration: 1 mM
# [2] = library stock concentration: 10 mM
# [3] = library stock concentration: 3.33 mM
# [4] = library stock concentration: 80 uM
# [5] = library stock concentration: 400 uM
# [6] = library stock concentration: 2 mM
# [7] = library stock concentration: 6.8 mM
compound,measurement,setting,value
O=C(O)CCC/C=C\C[C@@H]1[C@@H](/C=C/[C@@H](O)C2Cc3ccccc3C2)[C@@H](F)C[C@@H]1O,scaled lipid accumulation score,[1],≤ 0
CC(=O)OCC1=C(C(=O)O)N2C(=O)[C@@H](NC(=O)CSc3ccncc3)[C@H]2SC1 [Cephapirin sodium],scaled lipid accumulation score,library stock concentration: 4.5 mM,≤ -0.001
same,scaled lipid accumulation score,[2],≤ 0
CCOC(=O)c1ccc(N=Nc2ccc(O)c(CC(=O)O)c2)cc1,scaled lipid accumulation score,[1],≤ 0
CC#CCC(C)[C@H](O)/C=C/[C@@H]1[C@H]2C/C(=C/CCCC(=O)O)C[C@H]2C[C@H]1O (stereo partly drawn) [5-cis Iloprost],scaled lipid accumulation score,[1],0.135
"CCCCC[C@H](O)/C=C/[C@@H]1[C@H]2C/C=C\CCCC(=O)O[C@H]2C[C@H]1O [Prostaglandin F2.alpha. 1,9-lactone]",scaled lipid accumulation score,[1],≤ 0
CCN(CCO)CCCOc1ccc2c(Nc3cc(CC(=O)Nc4cccc(F)c4)[nH]n3)ncnc2c1 [Barasertib (AZD1152-HQPA)],scaled lipid accumulation score,[3],≤ 0
same,scaled lipid accumulation score,[2],≤ 0
COc1ccc(Cl)cc1NC(=O)Nc1cc(C)nc2ccccc12 [listing 1 of 2 here],scaled lipid accumulation score,[3],0.097
same,scaled lipid accumulation score,[2],0.391
COc1ccc(Cl)cc1NC(=O)Nc1cc(C)nc2ccccc12 [IGF-1R Inhibitor II],scaled lipid accumulation score,[3],0.188
CCn1cc(NC(=S)Nc2cc(Cl)ccc2OC)c(C(N)=O)n1,scaled lipid accumulation score,[3],≤ -0.009
same,scaled lipid accumulation score,[2],0.111
COc1ccc(Cl)cc1NC(=O)Nc1cc(C)nc2ccccc12 [listing 2 of 2 here],scaled lipid accumulation score,[2],1.1 (active)
O=C(CCSCc1ccco1)NNC(=O)N1Cc2ccccc2Oc2ccc(Cl)cc21,scaled lipid accumulation score,[2],≤ 0
CC1CCN=C(N)S1 (stereo unspecified) [AMT hydrochloride],scaled lipid accumulation score,[2],0.018
CC1CCN=C(N)S1 (stereo unspecified),scaled lipid accumulation score,[2],≤ 0
O=C(c1ccc(Nc2nccc(-c3cc4ccccc4s3)n2)cc1)N1CCC(N2CCCC2)CC1 [IKK Inhibitor VII],scaled lipid accumulation score,[3],1.06 (active)
O=C(c1ccc(Nc2nccc(-c3cc4ccccc4s3)n2)cc1)N1CCC(N2CCCC2)CC1 [IKK-16 (IKK Inhibitor VII)] [listing 1 of 2 here],scaled lipid accumulation score,[3],1.04 (active)
O=C(c1ccc(C(=O)N2CCC(N3CCCC3)CC2)c(Nc2ccccc2)c1)N1CCC(N2CCCC2)CC1,scaled lipid accumulation score,[4],≤ 0
same,scaled lipid accumulation score,[5],≤ 0
same,scaled lipid accumulation score,[6],≤ 0
same,scaled lipid accumulation score,[3],≤ 0
same,scaled lipid accumulation score,[2],0.002 and ≤ 0
O=C(c1ccc(Nc2nccc(-c3cc4ccccc4s3)n2)cc1)N1CCC(N2CCCC2)CC1 [IKK-16 (IKK Inhibitor VII)] [listing 2 of 2 here],scaled lipid accumulation score,[2],0.246
O=C(c1ccc(Nc2nccc(-c3cc4ccccc4s3)n2)cc1)N1CCC(N2CCCC2)CC1,scaled lipid accumulation score,[2],0.18
O=C(c1cncc(Br)c1)N1CCC(N2CCCC2)CC1,scaled lipid accumulation score,[4],≤ 0
same,scaled lipid accumulation score,[5],≤ 0
same,scaled lipid accumulation score,[6],≤ 0
same,scaled lipid accumulation score,[3],≤ -0.009
same,scaled lipid accumulation score,[2],≤ 0
O=C(Cc1cccs1)N[C@@H]1C(=O)N2C(C(=O)[O-])=C(C[n+]3ccccc3)CS[C@H]12 [Cephaloridine],scaled lipid accumulation score,[2],≤ 0
COc1ccc2cc([C@H](C)CO)ccc2c1 [Naproxol],scaled lipid accumulation score,library stock concentration: 9.2 mM,≤ 0
same,scaled lipid accumulation score,[2],0.031
O=c1cc(CN2CCOCC2)occ1OCCCCCSc1ccnc2cc(C(F)(F)F)ccc12,scaled lipid accumulation score,[3],≤ -0.009
same,scaled lipid accumulation score,[2],0.475
CCCCC[C@H](O)/C=C/[C@H]1[C@H](O)CC(=O)[C@@H]1C/C=C/CCCC(=O)O [5-trans Prostaglandin E2],scaled lipid accumulation score,[1],≤ 0
COC(=O)Nc1nc2cc(C(=O)c3cccs3)ccc2[nH]1 [Nocodazole] [listing 1 of 2 here],scaled lipid accumulation score,[3],0.021
same,scaled lipid accumulation score,library stock concentration: 6.6 mM,0.262
COC(=O)Nc1nc2cc(C(=O)c3ccccc3)ccc2[nH]1 [Mebendazol],scaled lipid accumulation score,[7],0.097
COC(=O)Nc1nc2cc(C(=O)c3cccs3)ccc2[nH]1 [Nocodazole] [listing 2 of 2 here],scaled lipid accumulation score,,0.883 (active)
COC(=O)Nc1nc2cc(C(=O)c3ccccc3)ccc2[nH]1 [Mebendazole],scaled lipid accumulation score,,≤ 0
same,scaled lipid accumulation score,[7],0.082
same,scaled lipid accumulation score,[2],0.402 and 0.071
CCCNS(=O)(=O)Nc1ncnc(OCCOc2ncc(Br)cn2)c1-c1ccc(Br)cc1 [Macitentan],scaled lipid accumulation score,[3],≤ -0.009
same,scaled lipid accumulation score,[2],≤ 0
